Experimental data as given in PubChem BioAssay AID2718 (Broad Institute, 2010).
The campaign covered roughly 320,000 compounds. About 480 (0.15%) were called active. Another 1% or so got no clear call; they are omitted. Rule as the data show it: active = inhibition above about 26% (passing the limit was not always enough); inconclusive = no clear call, values can overlap the other calls. Only a selection was taken, and actives are over-represented in it overall.

Each compound was assayed against Histone deacetylase 3 (Homo sapiens) (UniProt O15379) (assay: HDAC3 deacetylase inhibitors, primary screen, biochemical, fluorescence, cell-free homogeneous (AID 2718)). Settings: recombinant HDAC3, fluorogenic peptide/trypsin coupled, at 8.3 µM, hits give high values.
Histone deacetylase 3 (Homo sapiens), sequence (O15379 whole entry, looked up): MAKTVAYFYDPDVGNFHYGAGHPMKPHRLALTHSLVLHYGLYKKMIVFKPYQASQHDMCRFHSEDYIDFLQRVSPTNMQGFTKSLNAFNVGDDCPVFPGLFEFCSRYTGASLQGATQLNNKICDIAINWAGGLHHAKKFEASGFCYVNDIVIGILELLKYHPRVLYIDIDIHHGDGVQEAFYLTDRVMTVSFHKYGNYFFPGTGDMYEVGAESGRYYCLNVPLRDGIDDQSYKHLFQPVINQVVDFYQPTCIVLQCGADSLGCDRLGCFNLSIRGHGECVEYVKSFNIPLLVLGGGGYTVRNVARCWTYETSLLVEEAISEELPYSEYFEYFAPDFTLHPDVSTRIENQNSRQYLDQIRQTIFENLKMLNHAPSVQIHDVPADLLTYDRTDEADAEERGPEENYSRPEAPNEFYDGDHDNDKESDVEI

inhibition, inactive:
O=C(OCC(=O)N1CCCCC1)c1ccc(OC(F)(F)F)cc1 -7.06%
CCNC(=S)N(CCN(CC)CC)Cc1cc2cc3c(cc2[nH]c1=O)OCCO3 -18.5%
O=C(COC(=O)c1cccc(Cl)c1)NC(=O)NCc1ccccc1 1.01%
O=C(Cn1c(N2CCN(C/C=C/c3ccccc3)CC2)nc2ccccc21)c1ccccc1 11.7%
O=C(CCNC(=O)c1ccc(Br)cc1)NCC(c1ccco1)N1CCCCC1 (centres undefined) 2.98%
CCCC1CCC(=NNC(=S)NCCc2ccccc2)CC1 (centres undefined) -4.85%
CN(C(=O)c1cccc(NC(=O)C2CCN(C(=O)OC(C)(C)C)CC2)c1)C1CCC1 -2.89%
CCOc1ccc(NS(=O)(=O)c2cc(C)c(C)cc2C)cc1 2.58%
O=C(Nc1cc(S(=O)(=O)N2CCCCC2)ccc1Cl)C1COc2ccccc2O1 (centres undefined) -0.0794%
O=C(COC(=O)c1cc[n+]([O-])cc1)Nc1ccc(Cl)c(C(F)(F)F)c1 -1.85%
CN(CC(=O)NCCc1ccc(S(N)(=O)=O)cc1)CC(=O)Nc1ccc(Cl)cc1 2.8%
CCOc1ccc(N2C(=O)CC(N(O)c3ccccc3)C2=O)cc1 (centres undefined) -2.22%
Fc1ccccc1-c1cc2cc3c(cc2cn1)OCO3 0.895%
Cn1c(NC(=O)c2ccccc2)nc2ccccc21 9.99%
Cc1ccc(/C=N/NC(=O)C(NC(=O)c2ccccc2)c2n[nH]c(=O)c3ccccc23)cc1 (centres undefined) 15%
O=C(OCC(=O)N1CCCCCC1)c1ccc(Cl)nc1 0.75%
Cc1ccc(NS(=O)(=O)c2ccc(C(=O)NCCCN3CCOCC3)cc2)cc1 -2.45%
CCOC(=O)C1(Cc2cccc(OC)c2)CCN(Cc2csc(C(C)=O)c2)CC1 0.985%
O=C(Nc1ccccc1F)c1ccc(S(=O)(=O)N2CCCCCC2)cc1 7.14%
C=CC[C@@H](CC(=O)N[C@@H](CO)Cc1ccccc1)C(=O)N[C@H](COC(=O)[C@H](CC=C)CC(=O)OC(C)(C)C)Cc1ccccc1 7.81%
O=C(Nc1nnc(-c2ccccc2)o1)c1cccc(S(=O)(=O)N2CCOCC2)c1 -1.1%
Cc1ccc(C(=O)N2CCC(n3nccc3NC(=O)Nc3cccc(F)c3)CC2)cn1 4.68%
COCCN(CCOC)S(=O)(=O)NC[C@H]1O[C@@H](n2cnc3c(N)ncnc32)[C@H](O)[C@@H]1O -1.58%
Cc1cc(C)n(C(=O)CCNC(=O)c2ccccc2Cl)n1 -13.4%
